In PubChem BioAssay (EPA / NIEHS):
Activity calls are given as the source filed them. How the source made its calls: active means hit-call score of the fitted dose curve at least 0.9, where 1 is the maximum; inactive means score below 0.9.

Read-out: Monocyte Chemoattractant Protein-1 (MCP1), CCL2 (gene 6347)
Experiment: BSK_3C_MCP1: BioMAP Diversity Plus: 3C Assay for Monocyte Chemoattractant Protein-1 (MCP1) Biomarker Activity (AID 2283017)
Settings: primary human endothelial cells (HUVEC); actives raise or lower the signal
How it was run: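 Using human vascular primary endothelium, researchers measured MCP-1 by ELISA 24 h after treatment, with DMSO serving as negative control for bidirectional fitting.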

AC50, active:
CCOC(=O)COc1ccc2c(c1)CC(NCC(O)c1cccc(Cl)c1)CC2 (stereo not given) 33.6 µM
CCCCCCCCCCCCCCCO 32.6 µM
O=C(CCCCCCCCc1cccnc1)N1CCC(C=C(c2ccccc2)c2ccccc2)CC1 8.66 µM
CNS(=O)(=O)c1cc(C(=O)N2CCC(CCN3C4CCC3CC(n3c(C)nc5ccccc53)C4)(c3cccc(F)c3)CC2)c(Cl)cc1F (stereo not given) 33.7 µM
CCOc1cccc(-n2cc(C(=O)N3CCN(c4cc(C(=O)O)c5ccccc5c4)CC3)nc2-c2ccc(C)cc2)c1 23 µM
O=C(OC[C@H]1O[C@@H](OC(=O)c2cc(O)c(O)c(OC(=O)c3cc(O)c(O)c(O)c3)c2)[C@H](OC(=O)c2cc(O)c(O)c(OC(=O)c3cc(O)c(O)c(O)c3)c2)[C@@H](OC(=O)c2cc(O)c(O)c(OC(=O)c3cc(O)c(O)c(O)c3)c2)[C@@H]1OC(=O)c1cc(O)c(O)c(OC(=O)c2cc(O)c(O)c(O)c2)c1)c1cc(O)c(O)c(OC(=O)c2cc(O)c(O)c(O)c2)c1 9.09 µM
CCc1cc(SCc2sc(-c3ccc(C(F)(F)F)cc3)nc2CN2CCN(c3ccc(OC)cc3)CC2)ccc1OCC(=O)O 12 µM
Cn1c(=O)cc(Oc2ccc(F)cc2F)c2cnc(NCC(C)(C)O)nc21 3.14 µM
CC[C@H](C)C(=O)O[C@H]1C[C@@H](C)C=C2C=C[C@H](C)[C@H](CC[C@@H]3C[C@@H](O)CC(=O)O3)[C@H]21 24 µM

outcome, inactive:
O=C1OC(=O)C2C3C=CC(C3)C12 (stereo not given)
O=P(OC(CCl)CCl)(OC(CCl)CCl)OC(CCl)CCl
COCCOCCOCCOC
CC(C)=CCCC(C)CCO (stereo not given)
C1=CCCC=CCCC=CCC1
CC[C@H]1CC[C@H](NCc2cc3c(cc2OC)[C@H]2C[C@H]2C(=O)N3C)[C@H](c2ccccc2)N1
CC(C)(O)c1coc(S(=O)(=O)NC(=O)Nc2c3c(cc4c2CCC4)CCC3)c1
CCN(C(=O)c1cc(C)cc(OC[C@H](C)Nc2ccncc2)c1)C(C)C
Cc1ccc(S(=O)(=O)O)cc1C
CCCCC(CC)COC(=O)CCCCCCCCC(=O)OCC(CC)CCCC (stereo not given)
O=C(NS(=O)(=O)/C=C/c1ccccc1)c1ccc(F)cc1Cl
COCCOc1cc2cc(C(=O)NC3CCN(C(C)C)CC3)n(CC(=O)Nc3ccc(Cl)cn3)c2cn1
CCCCCCCCO
CC(C)CCCCCCOC(=O)c1ccc(C(=O)OCCCCCCC(C)C)c(C(=O)OCCCCCCC(C)C)c1
Nc1nc2ncc(CNc3ccc(C(=O)N[C@@H](CCC(=O)O)C(=O)O)cc3)nc2c(=O)[nH]1
CC(=O)OCCC(C)C
COC(=O)CC(=O)OC
Cc1c(-c2cccnc2)c2ccccc2n1CCCCC(=O)O
Nc1cccc(N)c1
COC(=O)c1ccccc1O
CC[C@H]1OC(=O)[C@H](C)[C@@H](O[C@H]2C[C@@](C)(OC)[C@@H](O)[C@H](C)O2)[C@H](C)[C@@H](O[C@@H]2O[C@H](C)C[C@H](N(C)C)[C@H]2O)[C@](C)(O)C[C@@H](C)C(=O)[C@H](C)[C@@H](O)[C@]1(C)O
